Some of the results follow. Where a call stands in place of a potency, no number is given. Results filed as inconclusive are left out. Active and inactive are the calls of the source. The call rests on the fitted dose curve; in most records, active means well fitted inhibition curve with a large enough effect; inconclusive means small, poorly fitted or top-dose-only effect; inactive means no such curve, though single readings can be large or run the other way.
Target: Glutathione-independent formaldehyde dehydrogenase (Pseudomonas putida) (UniProt P46154)
Sequence (P46154 whole entry, looked up): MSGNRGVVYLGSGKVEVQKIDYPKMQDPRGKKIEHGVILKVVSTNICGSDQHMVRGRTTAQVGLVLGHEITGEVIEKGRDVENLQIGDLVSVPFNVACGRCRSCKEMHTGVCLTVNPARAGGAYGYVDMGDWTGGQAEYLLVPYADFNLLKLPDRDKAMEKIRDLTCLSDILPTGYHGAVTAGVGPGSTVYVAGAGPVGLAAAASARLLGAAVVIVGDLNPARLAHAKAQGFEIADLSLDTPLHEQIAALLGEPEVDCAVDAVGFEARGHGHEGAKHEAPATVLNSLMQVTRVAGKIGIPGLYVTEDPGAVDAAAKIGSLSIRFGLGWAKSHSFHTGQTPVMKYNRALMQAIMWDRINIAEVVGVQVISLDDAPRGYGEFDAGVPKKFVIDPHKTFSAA
Experiment: Counterscreen for JMJD2E Inhibitors: qHTS Assay for Inhibitors of Formaldehyde Dehydrogenase (FDH)
Conditions: FDH enzyme assay, NADH fluorescence kinetic; series mostly up to 56.7 µM
Procedure: This assay is a counterscreen for a related assay for inhibitors of JMJD2E. See AID 2147 for details. The JMJD2E assay utilized an FDH-coupled protocol. To screen for false positive results in the primary assay due to inhibition of the formaldehyde dehydrogenase coupled enzyme, an FDH-only assay was run using FDH as the enzyme (0.000025 U/uL final concentration) and 10 uM formaldehyde and 0.25 mM NAD+ as the substrate, and following the same fluidic protocol as described in AID 2147 for the coupled HTS assay. Actives in this assay are likely false positives of the primary HTS.
Assay is initiated by dispensing 3 uL of enzyme solution (4/3x final concentration) into a 1,536-well assay plate using a nanoliter solenoid-based dispenser (Beckman-Coulter, Fullerton, CA). After pintool transfer of compound solution, the assay plate is incubated at room temperature for 10 minutes, followed by a 1 uL addition of 4x substrate solution to initiate the reaction (final assay volume of 4 uL). The plate is then manually transferred into the ViewLux reader for kinetic measurements.

Structure (SMILES) | Potency
COc1ccc(Cl)cc1CSc1ncn[nH]1 | 316 nM (active)
Oc1ccc(/C=C/c2c(F)cccc2F)c2cccnc12 | inactive
Cc1ccc(N2C(=O)CC(Sc3ncn[nH]3)C2=O)cc1 (configuration not stated) | 316 nM (active)
O=C1CC(Sc2ncn[nH]2)C(=O)N1c1ccccc1 (configuration not stated) | 316 nM (active)
Oc1c(CN2CCCC2)cc(COCc2ccccc2)c2cccnc12 | inactive
Nc1ccc(Nc2cc(O)c3ncccc3c2)cc1 | inactive
Oc1cccc2cc(-c3ccncc3)cnc12 | inactive

— PubChem BioAssay AID2680 (National Center for Advancing Translational Sciences (NCATS), 2010)
